Measured values as given in article PMC4552634, “A New Set of Chemical Starting Points with Plasmodium falciparum Transmission-Blocking Potential for Antimalarial Drug Discovery” (PLoS ONE, 2015).
Like-named read-outs stand apart in the source and are kept apart here. The campaign covered roughly 13,000 compounds. About 3,200 (25%) showed an effect of 50% or more. The list shows a part of the results.

System: P. falciparum stage V gametocytes
Parameters: BacTiter-Glo ATP luminescence viability of purified stage V gametocytes in 384-well plates, per cent inhibition versus DMSO
Conditions: 48 h, 5 µM, inhibitor

SMILES	% Inhibition [%]	% Inhibition (% Inhibition) [%]
Cc1[nH]c(C)c(-c2ccc(-c3ccc(C(F)(F)F)cc3C(F)(F)F)nc2)c(=O)c1Br [TCMDC-136013]	70.39	
CCOc1cc(C(=O)NCCN2CCCCC2)ccc1-c1nc2ccc(Cl)cc2[nH]1 [TCMDC-140913]	5.667	
CC(C)CNCc1cccc(-c2cccc(CN(CCN(C)C)C(=O)Nc3ccccc3)c2)c1 [TCMDC-140592]	108.6	
O=C(Nc1ccc(Cn2ncc(N3CCCNCC3)c(Cl)c2=O)cc1)Nc1cccc(C(F)(F)F)c1 [TCMDC-141925]	-42.22	
CC(C)OCCCNC(=O)c1nc(-c2cccc(C(F)(F)F)c2)sc1C(C)C [TCMDC-133788]	3.705	
NCC(=O)c1cc2c(cc1N)OCCO2 [TCMDC-131879]	-22.77	
COC(=O)c1ccc(CC(C)NCC(O)c2cccc(Br)c2)cc1 (centres unmarked) [TCMDC-131437]	10.23	
CCCCc1ccc(CCNCCCCCCNCCc2ccc(O)c(O)c2)cc1 [TCMDC-131281]	122.8	
Cc1cc(S(=O)(=O)N2CCCCC(c3ccc(C(F)(F)F)cc3)=N2)c(Cl)cc1Cl [TCMDC-134540]	-43.69	
CCCCN(CCCC)CCCCCCNc1c2ccccc2nc2ccccc12 [TCMDC-137519]	114.2	
CN(c1ccnc(Nc2ccc(CS(C)(=O)=O)cc2)n1)C1CCN(Cc2ccccc2)CC1 [TCMDC-134396]	-3.005	
O=C(NCCCCN1CCC(c2ccc3c(c2OCc2ccncc2)CCCC3)CC1)c1ccc(NC(=O)c2ccc(Cl)cc2)cc1 [TCMDC-138725]	119.9	
Cc1cc(C(=O)Nc2ccc3c(c2)CCN3C2CCN(Cc3ccc(O)cc3)C2)no1 (centres unmarked) [TCMDC-135078]	-0.5259	
Cc1nn(-c2ccccc2)nc1C(=O)NC1CCN(CCNC(=O)c2ccc(Cl)c(Cl)c2)CC1 [TCMDC-141951]	7.25	
Cc1cc(-c2ccc3c(c2)CCN(CCC2CCC(NC(=O)/C=C/c4ccc(F)cc4)CC2)CC3)on1 (centres unmarked) [TCMDC-139926]	-90.16	
COc1ccc(NC(=O)[C@H](CC(C)C)Nc2cc(C)nc(NCc3cccc(C)c3)n2)cc1 [TCMDC-134891]	-4.805	
CCCCN(CCCC)Cc1cc2ccccc2cc1O [TCMDC-137590]	-20.89	
CN1CCCN(Cc2cccc(-c3ccc(NS(=O)(=O)c4cccc5cccnc45)cc3)c2)CC1 [TCMDC-136481]	100.2	
CN1CCN(c2ccnc3ccc(NC(=O)Nc4cccc5ccccc45)cc23)CC1 [TCMDC-139346]	6.615	
COc1ccc2nccc([C@@H](O)CN3CCC(NC(=O)/C=C/c4cc([N+](=O)[O-])ccc4OC)CC3)c2c1 [TCMDC-141044]	-26.66	
FC(F)(F)c1ccc2[nH]c(-c3cccc(-c4ccc(CNCC5CCCO5)cc4)c3)nc2c1.O=C(O)C(F)(F)F (stereo not drawn) [TCMDC-133103]	-16.51	
COC(=O)c1ccc2c(c1)nc(Nc1cccc(F)c1)n2CC(O)c1ccccn1 (stereo not drawn) [TCMDC-138586]	-5.24	

SMILES	% Inhibition [%]	% Inhibition (% Inhibition) [%]
O=[N+]([O-])c1ccc(Oc2c(Cl)cc(S(=O)(=O)NC3CCC(CN4CCC(c5c[nH]c6ccccc56)CC4)CC3)cc2Cl)c(Cl)c1 (centres unmarked) [TCMDC-140165]	62.46	
O=C(Nc1cccc(-c2cccc(-c3nc4ccc(C(F)(F)F)cc4[nH]3)c2)c1)c1cccnc1Cl [TCMDC-136838]	-52.15	
CS(=O)(=O)Nc1ccc2c(C3CCN(CC4CCN(C(=O)/C=C/c5ccc(Cl)c(Cl)c5)CC4)CC3)c[nH]c2c1 [TCMDC-139959]	-60.99	
CCCNC(=O)c1cncc(-c2ccc(CNC3Cc4ccccc4C3)cc2)c1 [TCMDC-134242]	-9.717	
CN(C)Cc1ccc(-c2cc3ncnc(Nc4ccc(OCc5cccc(F)c5)c(Cl)c4)c3s2)[nH]1 [TCMDC-135507]	40.2	
O=C(NCc1cccc(OC(F)(F)F)c1)c1cnc2c(c1)nc(-c1cnc(-c3ccccc3)[nH]1)n2CCc1cnc[nH]1 [TCMDC-139690]	-64.98	
CN1CCC(C(=O)N(Cc2ccc(-c3ccc(CNCCc4ccc(S(C)(=O)=O)cc4)cn3)cc2)C2CCN(Cc3ccccc3)CC2)CC1 [TCMDC-141506]	104.7	
CCN(CC)CCNC(=O)c1ccc(NC(=O)c2cc3c(C)nn(-c4ccc(Cl)cc4)c3s2)cc1 [TCMDC-124020]	26.74	
Cc1nnc2c(NC(=O)NC3CCCC3)cc3ccc(-c4cccc(CN5CCN(C)CC5)c4)cc3n12 [TCMDC-136730]	98.59	
CC[C@H]1CN2CC[C@@H]1C[C@H]2[C@H](O)c1cc(N2CCC(O)CC2)nc2ccc(OC)cc12 [TCMDC-141415]	17.87	
Cc1nc(-c2ccc(-c3ccc(C(=O)Nc4ccc(Cl)c(N5CCN(C)CC5)c4)cc3)c(C)c2)no1 [TCMDC-131979]	-60.2	
NC1=NC(c2ccccc2)(c2ccccc2)C(=O)N1C1CCCCC1 [TCMDC-136761]	-44.85	
NCc1cccc(-c2cccc(CNC3CCN(Cc4ccccc4)CC3)c2)c1 [TCMDC-140477]	86.14	
COc1ccc(S(=O)(=O)N2CCC(NS(=O)(=O)c3ccc(F)cc3)CC2)cc1 [TCMDC-123512]	11.24	
N#Cc1ccc2c(c1)CCN(CCC1CCC(NC(=O)/C=C/c3ccc(Cl)c(Cl)c3)CC1)CC2 (centres unmarked) [TCMDC-139792]	-12.21	
CN1CCC(Oc2ccc(Nc3nccc(NCC(O)c4ccccc4)n3)cc2Cl)CC1 (centres unmarked) [TCMDC-136471]	60.18	
CN(Cc1cccc(C#N)c1)C1CCN(c2cc(NC(=O)c3ccc(F)cc3)ccn2)CC1 [TCMDC-134974]	-6.144	
Cc1ccc(C(=O)Nc2ccc(Cl)c(N3CCN(CCc4ccccc4)CC3)c2)cc1 [TCMDC-133536]	-30.75	
Cc1cc(C=C(P(=O)(OC(C)C)OC(C)C)P(=O)(OC(C)C)OC(C)C)c2ccccc2c1O [TCMDC-138940]	80.96	
CC(=O)Nc1ccc(C(=O)Nc2cccc(-c3csc(-c4nc5ccccc5[nH]4)c3)c2)cn1 [TCMDC-132405]	77.44	
CNC(=O)c1ccccc1Nc1nc(Nc2ccc(N3CCOCC3)cc2)ncc1Cl [TCMDC-134144]	-63.52	
CN1CCCC(CN2CCN(Cc3cccc(-c4csc(-c5nc6ccccc6[nH]5)c4)c3)CC2)C1 (centres unmarked) [TCMDC-133913]	1.76	

SMILES	% Inhibition [%]	% Inhibition (% Inhibition) [%]
Cc1cc(N/N=C/c2ccccc2[N+](=O)[O-])c2ccccc2n1 [TCMDC-123978]	-75.07	
C=C[C@]1(C)C[C@@H](OC(=O)NC(=O)C2CCN(C(=O)CSc3ccccc3)CC2)[C@]2(C)[C@H](C)CC[C@]3(CCC(=O)[C@H]32)[C@@H](C)[C@@H]1O [TCMDC-139971]	14.26	
CC(=O)Nc1ccc(C(=O)Nc2ccc(-c3cccc(-c4nc5ccccc5[nH]4)c3)cc2)cn1 [TCMDC-136819]	-15.84	
OCCN1CCN(Cc2cccc(-c3ccc(-c4nc5ccc(C(F)(F)F)cc5[nH]4)cc3)c2)CC1 [TCMDC-133031]	3.481	
COc1ccc2nc3cc(Cl)ccc3c(NCCCCCCNc3c4ccc(Cl)cc4nc4ccc(OC)cc34)c2c1 [TCMDC-137503]	106.2	
CCN(CC)CCN(Cc1ccc(-c2ccc(C(F)(F)F)cc2)cc1)C(=O)Cn1c(SCc2ccc(F)c(F)c2F)nc(=O)c2c1CCC2 [TCMDC-141063]	82.6	
O=C(NC1CCN(CCC(NC(=O)c2ccccc2)c2ccc(Cl)c(Cl)c2)CC1)c1ccc(Cl)cc1 (centres unmarked) [TCMDC-141712]	-1.186	
CCCNCc1ccc(-c2ccc(CN(Cc3cnc(C)cn3)C(=O)c3nn(-c4ccccc4)nc3C)cc2)nc1 [TCMDC-141548]	27.98	
CCN1CCC(NCc2ccc(-c3ccc(Cl)cc3)cc2)CC1 [TCMDC-141354]	41.97	
CCOC(=O)NC1=NC(C)(C)N(OCCCOc2cc(Cl)c(Cl)cc2Cl)C(NC(=O)OCC)=N1 [TCMDC-131743]	1.787	
NC1CCCN(Cc2cccc(-c3ccc(-c4nc5ccccc5[nH]4)s3)c2)C1.O=C(O)C(F)(F)F (centres unmarked) [TCMDC-133870]	15.45	
Cc1ccc(NC(=O)NCCCCCN2CCC(c3c[nH]c4ccccc34)CC2)cc1I [TCMDC-139200]	66.97	
CN1CCN(c2cc(NC(=O)Nc3cccc(Cl)c3Cl)ccc2Cl)CC1 [TCMDC-139114]	-11.69	
COC(=O)/C=C/c1ccc(CC(C)NCC(O)c2cccc(C(F)(F)F)c2)cc1 (centres unmarked) [TCMDC-131503]		-2.875
CC1CCC(C[C@@H](C(=O)N[C@@H](CCC(=O)N2CCCCC2)C(=O)Nc2nccs2)[C@H](C(C)C)N(O)C=O)CC1 (some centres unmarked) [TCMDC-138168]	-16.64	
COc1ccc(OCCCCON2C(N)=NC(N)=NC2(C)C)cc1 [TCMDC-131732]	29.82	
CCOC(=O)CNC(=O)N(CCN(Cc1ccccc1)C(=O)NCC(=O)OCC)Cc1ccccc1 [TCMDC-138999]	6.745	
CCCCCCn1c(Sc2ccc(C#N)c([N+](=O)[O-])c2)nnc1-c1cccc(Cl)c1 [TCMDC-135594]	24.59	
CCN(CC)S(=O)(=O)c1ccc(C(=O)Oc2ccccc2N(Cc2ccc(OC)cc2)C2=NS(=O)(=O)c3ccccc32)cc1 [TCMDC-125657]	32.63	
Cc1nc2c(c(C)nn2C(C)(C)C)c(C)c1CCC(=O)Nc1ccc(CN2CCCC2)cc1 [TCMDC-124397]	-7.615	
CCCCc1cc(NCC)nc(Nc2ccc(F)cc2)n1 [TCMDC-134009]	8.286	
